HEK293 tox – cytotoxicity in counter-screen for GLP-1R inverse agonists; Potency, µM (titrated, usually from 38.3 µM), usual class: inhibitors; hit rate 0.13% among 410,000; HEK293 cAMP-luciferase reporter cells, luminescence, 24 h;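 note: loss of luciferase light is scored as toxicity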
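Seeding density was 200 cells/uL; after overnight-length (12 h) culture, 23 nL compounds went on for 24 h at 37 °C. Readout used a luciferase detection reagent, luminescence taken after 12 min at room temperature.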
BRCA1 expr up – BRCA1 expression activation; hit rate 1.1% among 380,000; Potency, µM (top dose mostly 46.1 µM), hits mostly activators; MCF7-BRCA1-FFLuc reporter, luminescence, 48 h; response scale: scaled: vehicle 0%, 10 µM genistein 100%; note: nearly all actives have a fitted effect of over 80% in size
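First, MCF7-BRCA1-FFLuc cells (2000/well) attach for 2 h; next, compounds are pin-added and incubated 48 h at 37 °C; finally, luciferase reagent is added and luminescence read after 15 min.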
GLP-1R inv ag – acts as inverse agonist at human GLP-1 receptor. HEK293 GLP-1R CRE-luciferase, luminescence, 24 h; GLP-1R form is constitutively active. Potency, µM (series often up to 38.3 µM), hits mostly inhibitors. hit rate 1.6% among 410,000; note: nearly all actives have a fitted effect of over 55% in size
Target sequence (P43220 whole entry, looked up): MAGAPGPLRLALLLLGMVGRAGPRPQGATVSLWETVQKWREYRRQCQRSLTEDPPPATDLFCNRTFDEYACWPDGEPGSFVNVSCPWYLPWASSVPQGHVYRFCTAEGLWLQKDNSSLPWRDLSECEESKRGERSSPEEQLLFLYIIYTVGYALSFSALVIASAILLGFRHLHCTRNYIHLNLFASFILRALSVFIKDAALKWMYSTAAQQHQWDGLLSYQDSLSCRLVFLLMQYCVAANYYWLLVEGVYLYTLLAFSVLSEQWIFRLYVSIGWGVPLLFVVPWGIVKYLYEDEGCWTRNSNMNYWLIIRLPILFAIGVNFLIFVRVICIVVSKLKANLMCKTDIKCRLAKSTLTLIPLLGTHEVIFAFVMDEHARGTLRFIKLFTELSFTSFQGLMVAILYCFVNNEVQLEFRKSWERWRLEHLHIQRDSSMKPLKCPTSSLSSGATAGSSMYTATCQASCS
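Assay principle: reduced luminescence from a cAMP-responsive reporter in HEK293 cells co-expressing a constitutively active GLP-1R. Conditions: 24 hr compound incubation, 37 deg C, 5% CO2.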
GLP-1R agonist – GLP-1 receptor (human) agonism | HEK293 GLP-1R CRE-luciferase, luminescence, 4-6 h; cells express a hypersensitive GLP-1R form | hit rate 0.007% among 380,000 | AID 624172 | Potency, µM (titrated, usually from 45.6 µM), hits mostly activators | P43220
Numbers stand for hits; ! = not active in a repeat. An excerpt weighted towards active compounds, which were near 2.6% of everything screened. Calls come from the whole dose curve; as a rule, active = well fitted curve in the direction sought with a large enough effect; inconclusive = small, poorly fitted or top-dose-only effect, or another doubt; inactive = no such curve, though single readings can be large; an effect the other way counts as inactive or inconclusive.

For COc1ccc(CN2C(=O)CCC2(C)c2nc3ccccc3[nH]2)cc1 (centres undefined) the results were HEK293 tox inactive, BRCA1 expr up inactive, GLP-1R inv ag inactive and GLP-1R agonist inactive.
For O=C(Cn1nnnc1-c1ccccc1F)Nc1ccc(F)c(F)c1 the results were HEK293 tox inactive and GLP-1R inv ag inactive.
Screening Clc1ccccc1CSc1nc2ccncc2[nH]1 returned HEK293 tox inactive, BRCA1 expr up inconclusive, GLP-1R inv ag inactive and GLP-1R agonist inactive.
For CC1Sc2ccc(C(=O)OCc3ccccc3Cl)cc2NC1=O (centres undefined) the results were HEK293 tox inactive, BRCA1 expr up 6.3µM, GLP-1R inv ag inactive and GLP-1R agonist inactive.
OC(c1ccc(F)cc1)c1ncc(-c2ccc(Oc3ccccc3)cc2)[nH]1 (centres undefined) was read as HEK293 tox inactive, BRCA1 expr up inactive, GLP-1R inv ag 10µM and GLP-1R agonist inactive.
Screening CC(C1CC1)N(Cc1ccccc1)C(=S)Nc1ccccc1 (centres undefined) returned HEK293 tox inactive, BRCA1 expr up inactive, GLP-1R inv ag inconclusive and GLP-1R agonist inactive.
COc1cccc(-c2nc(SCC(=O)NC3CCCC3)c(-c3ccc(C)cc3)[nH]2)c1 was read as HEK293 tox inactive and GLP-1R inv ag inconclusive.
Screening Cc1ccc(O)c(C(=O)/C=C/c2ccc3c(c2)OCCCO3)c1 returned HEK293 tox inactive, BRCA1 expr up 7.08µM, GLP-1R inv ag inconclusive and GLP-1R agonist inactive.
`COc1ccc(C(=O)c2coc(-c3ccccc3C(=O)O)c2C(=O)O)cc1` gave HEK293 tox inactive, BRCA1 expr up inactive, GLP-1R inv ag inactive and GLP-1R agonist inactive.
`COc1ccc(-c2nnc(-c3cccnc3)o2)cc1OC` gave HEK293 tox inactive, BRCA1 expr up inactive, GLP-1R inv ag inactive and GLP-1R agonist inconclusive.
Screening COc1ccc(C(=O)C2CCCN(Cc3c(O)cccc3OC)C2)cc1OC (centres undefined) returned HEK293 tox inactive, BRCA1 expr up inactive, GLP-1R inv ag inactive and GLP-1R agonist inactive.
`CCc1nn(CC(=O)N2CCN(c3cccc(C)c3C)CC2)c(=O)c2cc3occc3n12` gave HEK293 tox inactive, BRCA1 expr up inactive and GLP-1R inv ag inactive.
O=C(/C=C/c1ccc2c(c1)OCCCO2)c1ccccc1O was read as HEK293 tox inactive, BRCA1 expr up inactive, GLP-1R inv ag inconclusive and GLP-1R agonist inactive.
CC(CCCN(C)C)C(Cc1ccccc1)c1ccccc1 (centres undefined) was read as HEK293 tox inactive, BRCA1 expr up inactive, GLP-1R inv ag 11µM and GLP-1R agonist inactive.
For CN(C(=O)CSc1nc2ccc(NC(=O)CCc3ccccc3)cc2s1)c1ccccc1 the results were HEK293 tox inconclusive, BRCA1 expr up inactive and GLP-1R inv ag 8.91µM.
Screening CCSc1nc(C)cc(C)c1S(=O)(=O)c1ccccc1C returned HEK293 tox inactive, BRCA1 expr up inactive, GLP-1R inv ag 8.91µM and GLP-1R agonist inactive.
For CC(C)c1ccc(Nc2nc(CC(=O)O)cs2)cc1 the results were HEK293 tox inactive, BRCA1 expr up 5.01µM, GLP-1R inv ag inactive and GLP-1R agonist inactive.
FC(F)(F)c1cccc(-c2cc3nc(NCCCn4ccnc4)ccn3n2)c1 was read as HEK293 tox inactive, BRCA1 expr up inactive, GLP-1R inv ag inconclusive and GLP-1R agonist inactive.
Screening Cc1ccc(OCC(=O)NC(=S)Nc2ccccn2)c(Br)c1 returned HEK293 tox inactive, BRCA1 expr up 11µM, GLP-1R inv ag inactive and GLP-1R agonist inactive.
For C=CCNC(=S)N/N=C/c1ccc(C(C)(C)C)cc1 the results were HEK293 tox inconclusive, BRCA1 expr up inactive, GLP-1R inv ag 3.5µM and GLP-1R agonist inactive.
Screening O=C1OCCN1C(=O)[C@H]1[C@H](c2ccc([N+](=O)[O-])cc2)C(c2ccc(F)cc2)=NN1c1ccc(Br)cc1 returned HEK293 tox inactive, BRCA1 expr up inactive, GLP-1R inv ag 10µM and GLP-1R agonist inactive.
Cc1onc(-c2c(F)cccc2Cl)c1C(=O)OCC(=O)NC(=O)NCC(C)C was read as HEK293 tox inactive, BRCA1 expr up inactive, GLP-1R inv ag 13µM and GLP-1R agonist inactive.
O=[N+]([O-])c1cccc(C=NNc2ccccc2)c1 was read as HEK293 tox inactive, BRCA1 expr up inactive, GLP-1R inv ag inconclusive and GLP-1R agonist inactive.
For O=C(Nc1nc2cc3c(cc2s1)OCO3)C1=COCCO1 the results were HEK293 tox inactive, BRCA1 expr up inactive, GLP-1R inv ag 2.2µM and GLP-1R agonist inactive.
`CSc1ccccc1NC(=O)CSCc1ccc(C)cc1` gave HEK293 tox inactive, BRCA1 expr up inactive, GLP-1R inv ag 5µM and GLP-1R agonist inactive.
`CC(C)OC(=O)c1ccc(NCc2cc(O)ccc2O)cc1` gave HEK293 tox inconclusive, BRCA1 expr up inactive, GLP-1R inv ag inconclusive and GLP-1R agonist inactive.
Cc1ccccc1CN1C(=O)/C(=C\c2ccc(C(=O)NCCN3CCOCC3)cc2)Sc2ccccc21 was read as HEK293 tox inactive, BRCA1 expr up inactive, GLP-1R inv ag 11µM and GLP-1R agonist inactive.
`Cc1nc(C(=O)NNC(=O)c2c(-c3c(Cl)cccc3Cl)noc2C)cs1` gave HEK293 tox 8.9µM, BRCA1 expr up inactive, GLP-1R inv ag 5.6µM and GLP-1R agonist inactive.
Cc1cc(C)cc(NC(=O)c2cc(Cl)sc2Cl)c1 was read as HEK293 tox inactive, BRCA1 expr up inactive, GLP-1R inv ag inconclusive and GLP-1R agonist inactive.
`Clc1cccc(NCc2nnc(SCc3ccccc3)o2)c1` gave HEK293 tox inactive, BRCA1 expr up inactive, GLP-1R inv ag 7.1µM and GLP-1R agonist inactive.
For Cc1ccc(NC2CCCN(C(=O)CN3C(=O)c4ccccc4C3=O)C2)cc1C (centres undefined) the results were HEK293 tox inactive, BRCA1 expr up inactive, GLP-1R inv ag inactive and GLP-1R agonist inactive.
`CCOC(=O)c1ccc2c(c1)N(Cc1cccc([N+](=O)[O-])c1)C(=O)c1ccccc1S2` gave HEK293 tox inactive, BRCA1 expr up inactive, GLP-1R inv ag inactive and GLP-1R agonist inactive.
C=CCNC(=S)NN(c1ccccc1)c1ccccc1 was read as HEK293 tox inconclusive, BRCA1 expr up inactive, GLP-1R inv ag inactive and GLP-1R agonist inactive.
`CC1(C)N=C(N)N=C(N)N1c1ccc(Cl)cc1` gave GLP-1R agonist inactive.
CCc1cccc(OCC(=O)Nc2ccc(C)c(S(=O)(=O)N3CCCCCC3)c2)c1 was read as HEK293 tox inactive, BRCA1 expr up inactive, GLP-1R inv ag 5.01µM and GLP-1R agonist inactive.
O=C(CNC(=O)c1ccc(F)cc1)c1ccc(Cl)cc1 was read as HEK293 tox inactive, BRCA1 expr up inconclusive, GLP-1R inv ag inconclusive and GLP-1R agonist inactive.
`CCCNC(=S)N1CCC(Cc2ccccc2)CC1` gave HEK293 tox inconclusive, BRCA1 expr up inactive, GLP-1R inv ag 7.1µM and GLP-1R agonist inactive.
Screening CCOC(=O)/C(C#N)=C\C=C1C=CN(C)C=C1 returned HEK293 tox inactive, BRCA1 expr up 4µM, GLP-1R inv ag inactive and GLP-1R agonist inactive.
O=C(OCc1ccccc1)N1CCC2CC1c1cc(-c3ccc(F)cc3)ccc12 (centres undefined) was read as HEK293 tox inactive, BRCA1 expr up inactive, GLP-1R inv ag inconclusive and GLP-1R agonist inactive.
